Common to all, as to assay: DAPPL (digital affinity profiling via proximity ligation, sequencing); 10 mM Tris-HCl pH 7.5, 50 mM NaCl, 1 mM DTT, 4% glycerol, room temperature, 30 min; GST-TFs on glutathione beads, 16-mer random dsDNA library, 0.1% formaldehyde crosslink after washing; high values mean tight binding
Details in all cases: protein: recombinant; tags: N-terminal GST; dsDNA, one strand shown

One assay concerns the target T1, FLI1 (Homo sapiens, UniProt Q01543 1-452).
T1 sequence: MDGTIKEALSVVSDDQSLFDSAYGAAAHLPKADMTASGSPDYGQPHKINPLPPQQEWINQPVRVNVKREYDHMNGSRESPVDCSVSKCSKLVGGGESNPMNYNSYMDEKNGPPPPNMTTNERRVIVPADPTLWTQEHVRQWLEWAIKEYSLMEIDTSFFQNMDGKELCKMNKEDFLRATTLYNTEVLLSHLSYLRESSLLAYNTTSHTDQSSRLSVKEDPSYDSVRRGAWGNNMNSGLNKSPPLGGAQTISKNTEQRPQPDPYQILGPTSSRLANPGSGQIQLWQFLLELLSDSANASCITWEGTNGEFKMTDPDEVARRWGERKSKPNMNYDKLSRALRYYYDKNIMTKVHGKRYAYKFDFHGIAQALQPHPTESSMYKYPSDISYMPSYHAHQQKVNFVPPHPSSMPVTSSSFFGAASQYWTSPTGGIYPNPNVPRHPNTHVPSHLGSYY
The method, boiled down: (§1)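 Sequencing on an Illumina NextSeq500 followed washing, crosslinking with 0.1% formaldehyde, proximity ligation (BsaI/T4 ligase, 1 h, 37 °C) and PCR amplification of pools that had been incubated for 30 min at room temperature with 200 nmole of a random double-stranded 16-mer DNA library in Tris/NaCl/DTT/glycerol buffer. Each pool held DNA-barcoded human transcription factors, expressed in yeast as GST fusions and captured on glutathione beads, plus a tag-only sample. Binding signal is a hexamer's read frequency for a factor divided by its frequency in the tag-only sample.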

The next assay deals with T2, ELK1 (Homo sapiens, UniProt P19419 1-428).
T2 sequence: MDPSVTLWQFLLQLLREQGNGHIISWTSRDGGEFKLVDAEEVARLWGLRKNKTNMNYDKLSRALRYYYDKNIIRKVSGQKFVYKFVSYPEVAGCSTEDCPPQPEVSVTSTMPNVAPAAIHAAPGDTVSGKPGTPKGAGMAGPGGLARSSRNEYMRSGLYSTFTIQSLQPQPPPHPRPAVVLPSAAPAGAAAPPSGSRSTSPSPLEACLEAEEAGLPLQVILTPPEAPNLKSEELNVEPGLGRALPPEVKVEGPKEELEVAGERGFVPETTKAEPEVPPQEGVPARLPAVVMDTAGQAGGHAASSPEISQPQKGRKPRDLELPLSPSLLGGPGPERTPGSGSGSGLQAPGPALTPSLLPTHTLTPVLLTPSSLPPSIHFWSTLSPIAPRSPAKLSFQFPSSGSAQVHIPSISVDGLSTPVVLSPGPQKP
The method, boiled down: as §1

Another assay deals with T3, GABPA (Homo sapiens, UniProt Q06546 1-454).
T3 sequence: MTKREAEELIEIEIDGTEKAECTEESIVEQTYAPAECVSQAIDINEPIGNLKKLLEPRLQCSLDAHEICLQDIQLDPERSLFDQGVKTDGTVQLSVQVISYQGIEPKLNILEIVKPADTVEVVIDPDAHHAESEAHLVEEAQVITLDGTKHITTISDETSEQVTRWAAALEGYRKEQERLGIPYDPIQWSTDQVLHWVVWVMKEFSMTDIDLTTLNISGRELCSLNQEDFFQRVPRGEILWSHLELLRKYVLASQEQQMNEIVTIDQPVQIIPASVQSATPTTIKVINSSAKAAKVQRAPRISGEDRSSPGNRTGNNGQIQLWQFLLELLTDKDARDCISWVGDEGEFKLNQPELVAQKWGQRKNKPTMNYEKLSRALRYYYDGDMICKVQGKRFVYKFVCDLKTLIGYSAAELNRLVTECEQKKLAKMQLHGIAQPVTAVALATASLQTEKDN
The method in brief: as §1

The target of the next assay is T4, ERG (Homo sapiens, UniProt P11308 1-479).
T4 sequence: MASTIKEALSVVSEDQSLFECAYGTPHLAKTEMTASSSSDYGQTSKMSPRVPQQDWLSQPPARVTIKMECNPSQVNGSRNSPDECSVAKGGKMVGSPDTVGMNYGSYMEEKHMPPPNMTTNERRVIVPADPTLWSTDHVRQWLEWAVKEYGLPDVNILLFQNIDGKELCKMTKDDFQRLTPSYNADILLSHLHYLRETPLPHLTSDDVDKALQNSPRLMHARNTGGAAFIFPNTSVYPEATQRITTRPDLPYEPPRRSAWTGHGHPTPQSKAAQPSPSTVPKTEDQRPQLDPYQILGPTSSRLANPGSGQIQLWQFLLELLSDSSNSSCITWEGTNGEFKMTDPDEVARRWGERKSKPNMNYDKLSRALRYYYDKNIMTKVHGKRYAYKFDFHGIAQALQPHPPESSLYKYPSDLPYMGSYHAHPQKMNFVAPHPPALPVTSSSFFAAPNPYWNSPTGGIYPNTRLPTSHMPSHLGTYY
The method in brief:
as §1

The target in a further assay is ELF1 (Homo sapiens, UniProt P32519 1-619). The method in brief:
as §1

The target in a further assay is T5, EHF (Homo sapiens, UniProt Q9NZC4 1-300).
T5 sequence: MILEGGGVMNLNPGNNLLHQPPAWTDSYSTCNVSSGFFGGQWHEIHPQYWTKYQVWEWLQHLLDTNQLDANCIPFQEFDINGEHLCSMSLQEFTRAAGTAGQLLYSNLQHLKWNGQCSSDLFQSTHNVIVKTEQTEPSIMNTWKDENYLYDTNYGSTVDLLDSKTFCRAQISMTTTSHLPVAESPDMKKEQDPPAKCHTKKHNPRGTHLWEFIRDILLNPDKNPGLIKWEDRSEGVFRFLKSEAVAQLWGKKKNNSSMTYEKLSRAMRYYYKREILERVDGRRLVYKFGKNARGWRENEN
The method in brief:
as §1

For the next assay, the target named is SPI1 (Homo sapiens, UniProt P17947 1-270). The method in brief: as §1
The next assay deals with SPIB (Homo sapiens, UniProt Q01892 1-262). The method, boiled down:
as §1

Another assay has as its target T6, FEV (Homo sapiens, UniProt Q99581 1-238).
T6 sequence: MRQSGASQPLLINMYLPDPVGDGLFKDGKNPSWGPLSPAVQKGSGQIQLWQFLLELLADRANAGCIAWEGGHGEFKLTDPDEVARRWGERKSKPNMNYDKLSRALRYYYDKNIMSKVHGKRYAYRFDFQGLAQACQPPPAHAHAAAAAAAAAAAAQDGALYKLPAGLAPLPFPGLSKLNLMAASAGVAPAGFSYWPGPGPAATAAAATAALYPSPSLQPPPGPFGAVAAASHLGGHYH
The method, boiled down: as §1

The target of the next assay is ETV5 (Homo sapiens, UniProt P41161 1-510). The method in brief: as §1
The target of another assay is T7, SPIC (Homo sapiens, UniProt Q8N5J4 1-248).
T7 sequence: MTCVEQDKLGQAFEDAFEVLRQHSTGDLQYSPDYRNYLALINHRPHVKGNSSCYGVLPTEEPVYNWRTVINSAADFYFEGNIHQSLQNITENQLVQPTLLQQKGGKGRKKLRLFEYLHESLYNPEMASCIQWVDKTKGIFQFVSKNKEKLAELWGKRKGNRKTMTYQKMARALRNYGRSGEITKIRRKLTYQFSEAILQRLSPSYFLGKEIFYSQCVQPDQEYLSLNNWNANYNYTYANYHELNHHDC
The method, boiled down:
as §1

The next assay addresses ELF4 (Homo sapiens, UniProt Q99607 1-663). The method, boiled down:
as §1

Another assay concerns the target T8, ELK4 (Homo sapiens, UniProt P28324-2 1-405).
T8 sequence: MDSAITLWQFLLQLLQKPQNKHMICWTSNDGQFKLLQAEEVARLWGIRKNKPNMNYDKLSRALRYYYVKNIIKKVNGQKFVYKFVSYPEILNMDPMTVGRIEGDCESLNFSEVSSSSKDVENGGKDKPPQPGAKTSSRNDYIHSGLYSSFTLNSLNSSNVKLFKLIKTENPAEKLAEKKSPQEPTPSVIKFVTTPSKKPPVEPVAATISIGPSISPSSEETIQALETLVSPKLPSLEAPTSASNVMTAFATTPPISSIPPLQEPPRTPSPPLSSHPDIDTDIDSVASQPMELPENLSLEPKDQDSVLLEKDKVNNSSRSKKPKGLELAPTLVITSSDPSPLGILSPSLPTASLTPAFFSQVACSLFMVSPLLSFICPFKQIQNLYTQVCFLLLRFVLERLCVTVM
The method, boiled down: as §1

The target of another assay is T9, ETV2 (Homo sapiens, UniProt O00321 1-342).
T9 sequence: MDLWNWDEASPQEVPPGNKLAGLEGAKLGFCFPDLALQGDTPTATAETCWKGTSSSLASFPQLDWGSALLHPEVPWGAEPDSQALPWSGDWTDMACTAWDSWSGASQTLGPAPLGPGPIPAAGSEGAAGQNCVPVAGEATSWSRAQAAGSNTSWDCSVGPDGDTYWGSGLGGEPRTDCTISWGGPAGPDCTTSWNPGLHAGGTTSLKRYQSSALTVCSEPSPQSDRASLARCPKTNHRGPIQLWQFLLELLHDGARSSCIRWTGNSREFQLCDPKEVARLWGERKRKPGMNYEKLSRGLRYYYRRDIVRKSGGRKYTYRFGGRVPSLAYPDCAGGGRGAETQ
The method in brief: as §1

The next assay concerns the target T10, ELF3 (Homo sapiens, UniProt P78545 1-371).
T10 sequence: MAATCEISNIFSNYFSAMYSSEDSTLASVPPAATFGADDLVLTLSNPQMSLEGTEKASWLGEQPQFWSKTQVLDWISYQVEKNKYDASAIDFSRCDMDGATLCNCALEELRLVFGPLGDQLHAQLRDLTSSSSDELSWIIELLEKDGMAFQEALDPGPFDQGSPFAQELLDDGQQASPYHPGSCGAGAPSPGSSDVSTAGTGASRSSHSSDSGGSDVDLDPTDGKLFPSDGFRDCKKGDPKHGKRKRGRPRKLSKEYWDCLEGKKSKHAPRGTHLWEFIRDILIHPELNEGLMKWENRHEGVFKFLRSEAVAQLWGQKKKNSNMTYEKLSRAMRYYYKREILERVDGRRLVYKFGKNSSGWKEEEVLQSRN
The method in brief: as §1

A further assay concerns the target ETV1 (Homo sapiens, UniProt P50549 1-477). The method in brief: as §1
Another assay deals with T11, ELK3 (Homo sapiens, UniProt P41970 1-407).
T11 sequence: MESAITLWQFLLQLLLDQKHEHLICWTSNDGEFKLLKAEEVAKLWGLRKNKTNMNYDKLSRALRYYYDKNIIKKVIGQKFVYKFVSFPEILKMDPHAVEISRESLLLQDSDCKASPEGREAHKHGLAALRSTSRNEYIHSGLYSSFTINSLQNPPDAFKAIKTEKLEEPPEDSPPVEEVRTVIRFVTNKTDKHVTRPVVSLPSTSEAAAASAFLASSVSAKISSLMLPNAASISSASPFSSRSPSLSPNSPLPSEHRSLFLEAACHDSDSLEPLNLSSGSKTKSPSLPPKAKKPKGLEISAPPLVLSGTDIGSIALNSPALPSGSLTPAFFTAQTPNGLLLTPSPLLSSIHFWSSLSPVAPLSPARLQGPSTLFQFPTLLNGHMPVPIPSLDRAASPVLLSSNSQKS
The method in brief: as §1

Sequence of ELF1 (P32519 whole entry): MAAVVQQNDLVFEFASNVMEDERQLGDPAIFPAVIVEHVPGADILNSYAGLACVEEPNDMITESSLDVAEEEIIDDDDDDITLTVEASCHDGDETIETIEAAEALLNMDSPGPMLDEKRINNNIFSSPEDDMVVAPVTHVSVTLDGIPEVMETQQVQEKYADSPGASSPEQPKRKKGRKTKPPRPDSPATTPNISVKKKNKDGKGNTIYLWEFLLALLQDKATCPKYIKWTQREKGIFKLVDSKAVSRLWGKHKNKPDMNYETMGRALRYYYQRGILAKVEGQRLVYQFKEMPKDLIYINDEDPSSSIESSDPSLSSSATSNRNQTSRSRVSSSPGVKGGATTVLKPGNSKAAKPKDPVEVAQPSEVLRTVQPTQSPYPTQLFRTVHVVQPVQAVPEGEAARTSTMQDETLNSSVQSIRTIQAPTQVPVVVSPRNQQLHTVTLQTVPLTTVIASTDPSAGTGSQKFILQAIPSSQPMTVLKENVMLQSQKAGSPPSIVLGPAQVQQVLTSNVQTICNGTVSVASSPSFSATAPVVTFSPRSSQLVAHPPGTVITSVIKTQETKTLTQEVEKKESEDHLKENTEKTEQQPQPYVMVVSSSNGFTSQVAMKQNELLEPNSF
Sequence of ETV1 (P50549 whole entry): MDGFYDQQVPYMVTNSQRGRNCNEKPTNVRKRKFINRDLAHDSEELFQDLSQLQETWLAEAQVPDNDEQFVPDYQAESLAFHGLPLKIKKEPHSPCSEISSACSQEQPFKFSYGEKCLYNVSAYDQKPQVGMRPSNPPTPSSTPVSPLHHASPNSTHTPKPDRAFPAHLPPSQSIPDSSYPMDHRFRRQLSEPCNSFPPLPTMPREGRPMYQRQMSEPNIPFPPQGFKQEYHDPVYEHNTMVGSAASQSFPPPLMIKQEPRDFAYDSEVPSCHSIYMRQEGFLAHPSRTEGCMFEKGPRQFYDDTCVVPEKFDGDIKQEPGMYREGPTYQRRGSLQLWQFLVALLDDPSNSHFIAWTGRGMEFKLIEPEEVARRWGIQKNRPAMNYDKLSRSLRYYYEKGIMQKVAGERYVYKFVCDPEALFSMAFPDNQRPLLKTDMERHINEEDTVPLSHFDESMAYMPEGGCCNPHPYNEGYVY
Sequence of ETV5 (P41161 whole entry): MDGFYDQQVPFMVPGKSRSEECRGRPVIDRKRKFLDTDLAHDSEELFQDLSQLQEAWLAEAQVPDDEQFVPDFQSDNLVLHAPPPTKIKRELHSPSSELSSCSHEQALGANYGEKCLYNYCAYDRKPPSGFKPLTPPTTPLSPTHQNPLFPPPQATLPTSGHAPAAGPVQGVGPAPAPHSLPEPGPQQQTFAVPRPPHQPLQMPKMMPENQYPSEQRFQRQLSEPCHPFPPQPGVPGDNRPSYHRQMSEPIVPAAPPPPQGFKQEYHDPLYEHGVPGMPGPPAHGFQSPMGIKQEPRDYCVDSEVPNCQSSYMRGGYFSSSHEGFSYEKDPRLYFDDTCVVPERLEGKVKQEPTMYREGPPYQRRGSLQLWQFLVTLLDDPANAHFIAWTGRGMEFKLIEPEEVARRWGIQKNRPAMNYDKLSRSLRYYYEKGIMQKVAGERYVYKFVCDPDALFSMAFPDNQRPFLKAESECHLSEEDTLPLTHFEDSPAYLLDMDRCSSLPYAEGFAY
Sequence of SPIB (Q01892 whole entry): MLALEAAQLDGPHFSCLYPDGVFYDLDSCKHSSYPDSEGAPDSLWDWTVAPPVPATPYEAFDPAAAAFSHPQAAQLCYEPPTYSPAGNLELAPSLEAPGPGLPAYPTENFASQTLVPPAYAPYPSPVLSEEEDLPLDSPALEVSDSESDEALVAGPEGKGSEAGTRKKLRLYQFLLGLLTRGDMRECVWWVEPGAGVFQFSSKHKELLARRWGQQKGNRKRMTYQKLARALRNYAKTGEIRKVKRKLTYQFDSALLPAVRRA
Sequence of ELF4 (Q99607 whole entry): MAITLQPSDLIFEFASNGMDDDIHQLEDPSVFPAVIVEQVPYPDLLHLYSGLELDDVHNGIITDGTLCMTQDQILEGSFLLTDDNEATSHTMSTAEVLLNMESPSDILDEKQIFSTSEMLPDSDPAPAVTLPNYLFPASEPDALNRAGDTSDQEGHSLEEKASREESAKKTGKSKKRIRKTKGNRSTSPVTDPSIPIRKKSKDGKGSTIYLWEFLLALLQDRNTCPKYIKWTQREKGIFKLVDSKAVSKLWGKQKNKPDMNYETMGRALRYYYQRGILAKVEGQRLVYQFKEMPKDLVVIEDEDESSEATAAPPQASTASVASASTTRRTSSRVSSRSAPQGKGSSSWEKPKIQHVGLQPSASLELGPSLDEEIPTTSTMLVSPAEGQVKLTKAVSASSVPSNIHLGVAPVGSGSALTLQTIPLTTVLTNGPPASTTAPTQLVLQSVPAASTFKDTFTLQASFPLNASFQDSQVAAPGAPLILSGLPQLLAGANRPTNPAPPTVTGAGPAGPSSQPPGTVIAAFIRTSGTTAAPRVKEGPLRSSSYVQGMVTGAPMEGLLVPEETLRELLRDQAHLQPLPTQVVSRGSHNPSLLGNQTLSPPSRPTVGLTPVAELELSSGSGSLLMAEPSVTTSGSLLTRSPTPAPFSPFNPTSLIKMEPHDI

For CTGTTG, the binding signal with FLI1 is 1.08 fold enrichment (6-mer frequency, TF over GST control); in the assay with ELK1, 1.02 fold enrichment (6-mer frequency, TF over GST control); with GABPA it was 1.11 fold enrichment (6-mer frequency, TF over GST control); with ERG, 1.09 fold enrichment (6-mer frequency, TF over GST control); with ELF1, 1.1 fold enrichment (6-mer frequency, TF over GST control); with EHF, 1.13 fold enrichment (6-mer frequency, TF over GST control). The binding signal with SPI1 was 1.16 fold enrichment (6-mer frequency, TF over GST control); in the assay with SPIB it was 1.15 fold enrichment (6-mer frequency, TF over GST control); in the assay with FEV, 1.06 fold enrichment (6-mer frequency, TF over GST control); with ETV5 it was 1.03 fold enrichment (6-mer frequency, TF over GST control); with SPIC it was 1.12 fold enrichment (6-mer frequency, TF over GST control); in the assay with ELF4, 1.17 fold enrichment (6-mer frequency, TF over GST control). The binding signal with ELK4 was 1.1 fold enrichment (6-mer frequency, TF over GST control); with ETV2, 1.13 fold enrichment (6-mer frequency, TF over GST control); with ELF3 it was 1.03 fold enrichment (6-mer frequency, TF over GST control); in the assay with ETV1, 1.09 fold enrichment (6-mer frequency, TF over GST control).

For the sequence CGTCAC, the binding signal in the assay with FLI1 is 1.24 fold enrichment (6-mer frequency, TF over GST control); with ELK1, 1.27 fold enrichment (6-mer frequency, TF over GST control); with GABPA it was 1.18 fold enrichment (6-mer frequency, TF over GST control); with ERG, 1.31 fold enrichment (6-mer frequency, TF over GST control); with ELF1, 1.24 fold enrichment (6-mer frequency, TF over GST control); with EHF it was 1.2 fold enrichment (6-mer frequency, TF over GST control). For the same sequence, the binding signal is 1.28 fold enrichment (6-mer frequency, TF over GST control) in the assay with SPI1; 1.18 fold enrichment (6-mer frequency, TF over GST control) in the assay with SPIB; 1.09 fold enrichment (6-mer frequency, TF over GST control) with ELK3; 1.26 fold enrichment (6-mer frequency, TF over GST control) in the assay with FEV; 1.24 fold enrichment (6-mer frequency, TF over GST control) with ETV5; 1.18 fold enrichment (6-mer frequency, TF over GST control) with SPIC. Further, the binding signal with ELF4 is 1.31 fold enrichment (6-mer frequency, TF over GST control); with ELK4, 1.24 fold enrichment (6-mer frequency, TF over GST control); with ETV2, 1.12 fold enrichment (6-mer frequency, TF over GST control); in the assay with ELF3, 1.21 fold enrichment (6-mer frequency, TF over GST control); with ETV1, 1.2 fold enrichment (6-mer frequency, TF over GST control).
